PubChem BioAssay
Values joined by “and” are separate entries in the source; they are usually repeats but may differ in a detail not shown here. Equal values may be shown once. Records with an inconclusive call do not appear. For some of these results: Results with a measured potency or affinity are listed apart. Active and inactive are the calls of the source.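 The calls were made as follows, unless noted: active = thallium flux through the channel raised or lowered by more than 3 SD from vehicle-only wells, actives on both sides; inactive = the rest.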

Key:
[1] = circadian clock period modulators, cell-based, LOPAC library, luminescence reporter (AID 2774; call rule not given here;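 also: values are relative to mean of DMSO wells on each plate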); conditions: circadian reporter cells, at 7 µM, actives lie on both sides
[2] = test system: Hepatitis C virus NS3 helicase; assay: HCV NS3 helicase inhibitors, primary screen, biochemical, fluorescence polarization, LOPAC1280 library (AID 687035; in the data active = inhibition above about 37%); conditions: Purified HCV NS3 helicase, Cy5-dT15 ssDNA binding fluorescence polarization; stronger effect = higher value; concentration not given here
[3] = Cy5 fluorescence quenching or enhancement artefacts, artefact control for HCV NS3 helicase inhibitor project, biochemical, LOPAC1280 (AID 687037; call rule not given here); conditions: Cy5-DNA-NS3h complex fluorescence interference counterscreen
[4] = test system: Aerobactin synthetase IucA (Klebsiella pneumoniae); assay: IucA aerobactin synthetase inhibitors, biochemical, Tocris library, absorbance (AID 1345561; call rule not given here;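 also: 100% = enzyme without compound and 0% = no enzyme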); conditions: purified IucA enzyme assay, absorbance (OD) read-out; stronger effect = lower value;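 tested at 8 µM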
[5] = phospholipid biosynthesis inhibitors in animal cells, primary screen, cell-based, LOPAC library, screen 4 (AID 1347384; call rule not given here); conditions: phospholipid biosynthesis inhibition screen, at 10 µM
F380Y/beta1 = assay: modulators of BK channel variants, profiling panel, selectivity assay, cell-based, U2OS BacMam, thallium flux, beta subunits (AID 1259406); conditions: at 30 µM;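 also: initial slope of Thallos dye fluorescence rise after thallium is added; log ratio against the mean of 0.3% DMSO vehicle wells on the same plate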
F380Y/beta4 = assay: as above; conditions: at 30 µM
R275C/beta4 = assay: as above; conditions: at 30 µM
R275C/Slo1WT/beta2 = assay: as above; conditions: at 30 µM
[6] = test system: Neuropilin-2 / VEGF-C interaction (human); assay: inhibitors of NRP2–VEGF-C binding, biochemical, microplate binding format, z-score (AID 743281; call rule not given here); conditions: microplate NRP2/VEGF-C binding assay; stronger effect = lower value
[7] = growth inhibition of DIPG glioma cells, dose response, cell-based, JHH-DIPG-1, MIPE4.0, CellTiter-Glo, qHTS (AID 1347062; cut-off not given, nearly all actives have AC50 up to about 27 µM); conditions: JHH-DIPG-1 viability, CellTiter-Glo ATP luminescence
[8] = polyglutamine-triggered caspase-3 activation inhibitors, cell-based (AID 1583); conditions: polyglutamine-induced caspase-3 activation, cell assay; stronger effect = higher value;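 tested at 10 µM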
[9] = suppressors of polyQ aggregation in yeast, 75Q-TubU reporter (AID 1593); conditions: Yeast 75Q polyglutamine aggregation reporter
[10] = rescue of polyQ-huntingtin neuronal dysfunction in worms, whole organism, C. elegans mechanosensory neurons, N-terminal huntingtin (AID 1599); conditions: touch response, stronger effect = higher value
[11] = inhibitors of mitochondrial cytochrome c release, biochemical, purified mitochondria (AID 1603); conditions: stronger effect = lower value;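 also: mouse liver mitochondria challenged with calcium chloride; signal normalized to the plate average as 100%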
[12] = inhibitors of polyQ protein aggregation (AID 1604); conditions: polyglutamine-induced protein aggregation inhibition assay; stronger effect = higher value; tested at 2.5 µM
[13] = enhancers of glutamate uptake in motor neurons, MN-1 cell line (AID 1612); conditions: MN-1 motor neuron cells, stronger effect = higher value;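 also: tested at 1 µM final; 0% = mean of DMSO vehicle wells on each plate; positive means more glutamate uptake than control and negative means less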
[14] = suppressors of polyglutamine aggregation in yeast, 75Q-TubH (AID 1616); conditions: S. cerevisiae 75Q-TubH polyglutamine aggregation suppression; stronger effect = higher value
[15] = hESC survival regulators, cell-based (AID 493140; call rule not given here;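 also: cells exposed to compounds for four days before counting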); conditions: human embryonic stem cell survival screen; stronger effect = higher value
[16] = modifiers of HSF1 nuclear foci, imaging, Selleck Cancer Library (AID 1347162; in the data active = plate-normalised HSF1 focus index below about 0.46); conditions: human cells, at 10 µM; SSMD: measured here: HSF1 foci SSMD mean; cell count: measured here: cell number; plate-normalised HSF1 focus index: stronger effect = lower value

## CC(C)(C(=O)O)c1ccc(C(O)CCCN2CCC(C(O)(c3ccccc3)c3ccccc3)CC2)cc1 (configuration not stated)
[1]
  period change: 0.08 h (inactive)
[2]
  inhibition: -1% (inactive)
[3]
  fluorescence ratio (interference): 1.1 (inactive)
[4]
  remaining activity: 89.1% (inactive)
[5]
  outcome: inactive
F380Y/beta1
  log fold change Tl+ flux: -0.0158 (inactive)
F380Y/beta4
  log fold change Tl+ flux: -0.0315 (inactive)
R275C/beta4
  log fold change Tl+ flux: 0.0234 (inactive)
R275C/Slo1WT/beta2
  log fold change Tl+ flux: 0.0197 (inactive)

## C[C@H]1COc2c(N3CCN(C)CC3)c(F)cc3c(=O)c(C(=O)O)cn1c23
[6]
  z-score: -0.188 (inactive)
[7]
  outcome: inactive
F380Y/beta1
  log fold change Tl+ flux: 0.0152 (inactive)
F380Y/beta4
  log fold change Tl+ flux: -0.0339 (inactive)
R275C/beta4
  log fold change Tl+ flux: -0.0147 (inactive)
R275C/Slo1WT/beta2
  log fold change Tl+ flux: 0.0224 (inactive)

## COc1ccc(-c2cc(=O)c3c(OC)c(OC)c(OC)c(OC)c3o2)cc1OC
[6]
  z-score: 0.248 (inactive)
F380Y/beta1
  log fold change Tl+ flux: 0.0362 (inactive)
F380Y/beta4
  log fold change Tl+ flux: -0.0316 (inactive)
R275C/beta4
  log fold change Tl+ flux: -0.242 (active)
R275C/Slo1WT/beta2
  log fold change Tl+ flux: -0.0213 (inactive)

## Nc1ncnc2c1ncn2[C@@H]1O[C@H](CO)[C@@H](O)[C@@H]1O
[8]
  inhibition: 13.4%
[9]
  score: 1.04
[10]
  rescue above control: -14.3
[11]
  cytochrome c release ratio: 1.16
[12]
  inhibition of aggregation: 56.1%
[13]
  glutamate uptake change: 13.7%
[14]
  aggregation suppression score: 0.666
F380Y/beta1
  log fold change Tl+ flux: 0.0507 (inactive)
F380Y/beta4
  log fold change Tl+ flux: 0.0319 (inactive)
R275C/beta4
  log fold change Tl+ flux: 0.00861 (inactive)
R275C/Slo1WT/beta2
  log fold change Tl+ flux: 0.0175 (inactive)

## COC(=O)[C@H](c1ccccc1Cl)N1CCc2sccc2C1
[8]
  inhibition: 62%
[9]
  score: 1.18
[10]
  rescue above control: 1.25
[11]
  cytochrome c release ratio: 0.98
[12]
  inhibition of aggregation: 77.8%
[13]
  glutamate uptake change: -7.57%
[14]
  aggregation suppression score: 1.88
[7]
  outcome: inactive
F380Y/beta1
  log fold change Tl+ flux: 0.0174 (inactive)
F380Y/beta4
  log fold change Tl+ flux: 0.0282 (inactive)
R275C/beta4
  log fold change Tl+ flux: -0.038 (inactive)
R275C/Slo1WT/beta2
  log fold change Tl+ flux: -0.0324 (inactive)

## CC(C)NCC(O)COc1cccc2ccccc12 (configuration not stated)
[8]
  inhibition: -12.7%
[9]
  score: 1.12
[10]
  rescue above control: -3.83
[11]
  cytochrome c release ratio: 1.04
[12]
  inhibition of aggregation: 62.1%
[13]
  glutamate uptake change: 4.46%
[14]
  aggregation suppression score: 0.965
[1]
  period change: -0.115 h (inactive)
[15]
  survival: 5.92 (inactive) and 9.92 (inactive) and 3.58 (inactive)
[2]
  inhibition: -4% (inactive)
[3]
  fluorescence ratio (interference): 1 (inactive)
[4]
  remaining activity: 97.5% (inactive)
[5]
  outcome: inactive
F380Y/beta1
  log fold change Tl+ flux: -0.00888 (inactive)
F380Y/beta4
  log fold change Tl+ flux: 0.0503 (inactive)
R275C/beta4
  log fold change Tl+ flux: 0.00549 (inactive)
R275C/Slo1WT/beta2
  log fold change Tl+ flux: -0.0153 (inactive)

## CN(C)c1nc(N(C)C)nc(N(C)C)n1
[8]
  inhibition: -2.79%
[9]
  score: 1.33
[10]
  rescue above control: 6.66
[11]
  cytochrome c release ratio: 1.53
[12]
  inhibition of aggregation: 78.1%
[13]
  glutamate uptake change: 20.9%
[14]
  aggregation suppression score: 1.21
[1]
  period change: -0.095 h (inactive)
[15]
  survival: 2.92 (inactive)
[2]
  inhibition: 0% (inactive)
[3]
  fluorescence ratio (interference): 0.9 (inactive)
[7]
  outcome: inactive
[16]
  SSMD: 0.836
  cell count: 7300
  plate-normalised HSF1 focus index: 1.03 (inactive)
[5]
  outcome: inactive
F380Y/beta1
  log fold change Tl+ flux: 0.0385 (inactive)
F380Y/beta4
  log fold change Tl+ flux: 0.0174 (inactive)
R275C/beta4
  log fold change Tl+ flux: -0.000902 (inactive)
R275C/Slo1WT/beta2
  log fold change Tl+ flux: 0.0129 (inactive)

## Cc1occc(=O)c1O
[6]
  z-score: -0.38 (inactive)
F380Y/beta1
  log fold change Tl+ flux: 0.0152 (inactive)
F380Y/beta4
  log fold change Tl+ flux: 0.0304 (inactive)
R275C/beta4
  log fold change Tl+ flux: -0.00174 (inactive)
R275C/Slo1WT/beta2
  log fold change Tl+ flux: 0.0112 (inactive)

## O=c1ccc2ccc(O)c(O)c2o1
[1]
  period change: 0.03 h (inactive)
[2]
  inhibition: 0% (inactive)
[3]
  fluorescence ratio (interference): 1.1 (inactive)
[7]
  outcome: inactive
[5]
  outcome: inactive

## CC(C)NCC(O)COc1ccc(CC(N)=O)cc1 (configuration not stated)
[8]
  inhibition: 16.6%
[9]
  score: 1.42
[10]
  rescue above control: -0.75
[11]
  cytochrome c release ratio: 0.86
[12]
  inhibition of aggregation: -11.1%
[13]
  glutamate uptake change: -9.65%
[14]
  aggregation suppression score: 1.39
[1]
  period change: 0.015 h (inactive)
[15]
  survival: 4.33 (inactive)
[2]
  inhibition: -1% (inactive)
[3]
  fluorescence ratio (interference): 0.9 (inactive)
[4]
  remaining activity: 121% (inactive)
[5]
  outcome: inactive
F380Y/beta1
  log fold change Tl+ flux: 0.000846 (inactive)
F380Y/beta4
  log fold change Tl+ flux: 0.0375 (inactive)
R275C/beta4
  log fold change Tl+ flux: 0.0424 (inactive)
R275C/Slo1WT/beta2
  log fold change Tl+ flux: 0.0165 (inactive)

## O=[N+]([O-])c1cccc2cn[nH]c12
[1]
  period change: -0.295 h (inactive)
[2]
  inhibition: -1% (inactive)
[3]
  fluorescence ratio (interference): 1 (inactive)
[6]
  z-score: -0.0317 (inactive)
[4]
  remaining activity: 107% (inactive)
[5]
  outcome: inactive
F380Y/beta1
  log fold change Tl+ flux: 0.0616 (inactive)
F380Y/beta4
  log fold change Tl+ flux: 0.0331 (inactive)
R275C/beta4
  log fold change Tl+ flux: 0.0112 (inactive)
R275C/Slo1WT/beta2
  log fold change Tl+ flux: -0.00893 (inactive)

## CC1=C(/C=C/C(C)=C/C=C/C(C)=C\C(=O)O)C(C)(C)CCC1
[1]
  period change: 0.45 h (inactive)
[15]
  survival: 10.8 (inactive) and 52.6 (inactive)
[2]
  inhibition: 1% (inactive)
[3]
  fluorescence ratio (interference): 0.9 (inactive)
[7]
  outcome: inactive
[5]
  outcome: inactive
F380Y/beta1
  log fold change Tl+ flux: -0.0325 (inactive)
F380Y/beta4
  log fold change Tl+ flux: -0.0711 (inactive)
R275C/beta4
  log fold change Tl+ flux: 0.00975 (inactive)
R275C/Slo1WT/beta2
  log fold change Tl+ flux: 0.0252 (inactive)
